Results as given in PubChem BioAssay (NCATS).
Inconclusive results are not listed.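 The calls were made as follows, unless noted: active = compounds whose dose series gives a full or clear partial fitted curve of increased nuclear translocation; inconclusive = weak partial curve or effect only at the top dose; inactive = no dose-dependent translocation response.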

test system: not listed separately; test: Stat Signaling Pathway (AID 446; active = well fitted curve in either direction with a large enough effect, not every such curve was filed as active;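 also: ME-180 cervical cancer cells given 40 pM IL-6 alongside compound; SIE-controlled beta-lactamase reporter measured as 460/530 nm FRET emission ratio; % is scaled to controls: 0 for no effect and ±100 for the full control effect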); details: ME-180 (cervical carcinoma) SIE beta-lactamase reporter, IL-6 stimulated, 5 h; at 17.2 µM (top of the series) unless noted
Procedure, shortened: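 Overnight-plated ME-180 cells bearing a STAT Inducible Element beta-lactamase reporter; 5 h co-exposure to compound and 40 pM IL-6; values normalized to 300 pM IL-6 and 125 nM JAK inhibitor controls.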

activity, negative = inhibition, inactive:
Cn1c(OCc2cccnc2)nc2c1c(=O)n(Cc1ccc(Br)cc1)c(=O)n2C -27.6%, CCC(=O)Oc1ccc(C(CC)C(CC)c2ccc(OC(=O)CC)cc2)cc1 (configuration not stated) -3.77%, CSC1=C(C#N)C(c2ccc(C)s2)CC(=O)N1 (configuration not stated) 7.78%, CCCc1nc(NC2CCCCC2)c(C#N)c2c1COC(C)(C)C2 25.5%

target: Glucocorticoid receptor (Homo sapiens) (UniProt P04150); test: GR-GFP Redistribution (AID 450); details: U2OS GR-GFP nuclear translocation, laser cytometry, 2 h; series mostly up to 20.6 µM; also: potency is read from the fitted curve at half-maximal effect
Sequence (P04150 whole entry, looked up): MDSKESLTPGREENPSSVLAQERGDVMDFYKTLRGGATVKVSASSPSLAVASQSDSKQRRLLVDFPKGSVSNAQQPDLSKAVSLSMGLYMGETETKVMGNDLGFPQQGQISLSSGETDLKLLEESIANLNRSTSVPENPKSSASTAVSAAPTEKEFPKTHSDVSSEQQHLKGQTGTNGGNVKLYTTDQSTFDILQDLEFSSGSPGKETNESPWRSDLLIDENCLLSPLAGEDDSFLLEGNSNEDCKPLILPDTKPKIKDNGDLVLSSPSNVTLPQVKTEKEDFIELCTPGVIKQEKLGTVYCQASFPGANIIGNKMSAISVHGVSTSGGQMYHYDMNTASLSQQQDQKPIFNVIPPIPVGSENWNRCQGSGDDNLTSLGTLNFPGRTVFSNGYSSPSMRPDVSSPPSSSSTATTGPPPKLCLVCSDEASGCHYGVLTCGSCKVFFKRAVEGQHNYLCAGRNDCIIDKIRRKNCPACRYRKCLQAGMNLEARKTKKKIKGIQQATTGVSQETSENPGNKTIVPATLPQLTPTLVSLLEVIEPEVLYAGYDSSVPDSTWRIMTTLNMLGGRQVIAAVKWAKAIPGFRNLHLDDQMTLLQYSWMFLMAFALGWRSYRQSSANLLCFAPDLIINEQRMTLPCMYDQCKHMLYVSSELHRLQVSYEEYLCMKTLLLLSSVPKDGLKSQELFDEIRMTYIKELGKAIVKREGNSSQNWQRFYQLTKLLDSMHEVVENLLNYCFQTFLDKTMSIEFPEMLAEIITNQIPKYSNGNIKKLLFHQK

Potency, inactive:
COc1ccc(CSc2nnc3n(C)c(=O)c4c5c(sc4n23)CCCC5)cc1 > 20.6 µM, CC(C)CC(NC(=O)OC(C)(C)C)C(=O)NCc1ccccc1 (configuration not stated) > 20.6 µM, CN(CCOC(=O)c1cccc(Br)c1)C(C)(C)C > 20.6 µM, Cc1ccc(CNC(=O)c2cc3c(=O)n4ccccc4nc3n(CC3CCCO3)c2=N)cc1 (configuration not stated) > 20.6 µM, CN(C)CCCO[C@H]1[C@H]([C@H](O)CO)O[C@H]2OC(C)(C)O[C@@H]21 > 46 µM, CCCCN(CCCC)C(=O)CSc1nnc2n(C)c(=O)c3c4c(sc3n12)CCCC4 > 20.6 µM, CC[C@H](C)[C@@H]1O[C@]2(CC[C@@H]1C)C[C@H]1C[C@H](CC=C(C)[C@@H](O[C@@H]3C[C@H](OC)[C@H](O[C@@H]4C[C@H](OC)[C@H](O)[C@H](C)O4)[C@H](C)O3)[C@@H](C)C=CC=C3CO[C@@H]4[C@@H](O)C(C)=C[C@@H](C(=O)O1)[C@]34O)O2 > 20.6 µM, COc1ccc(Nc2oc(-c3cccs3)nc2C#N)cc1 > 20.6 µM
